Data published in PubChem BioAssay.
Calls of active or inactive are those of the source.

Assays:
[1] = small molecules captured by biotinylated probe aFSTL3 – biochemical, small-molecule microarray, fluorescence 635/667, stem cell growth factor project, primary screen (AID 1064); details: higher = more signal;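 further: measures binding of the biotinylated anti-FSTL3 antibody to printed compounds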
[2] = binders from COS7 lysate, DM2A8 probe, primary screen, torsin A project, cell lysate, small-molecule microarray, fluorescence 635/667 (AID 1065); details: higher = more signal, COS7 lysate expressing mutant human TOR1A
[3] = small molecules captured by biotinylated probe aFGF2 – biochemical, small-molecule microarray, fluorescence 635/667, stem cell growth factor project, primary screen (AID 1067); details: higher = more signal;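 further: measures binding of biotinylated aFGF2 protein to printed compounds on slides; z-score merges feature fluorescence and signal-to-noise across triplicate slides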
[4] = small molecules captured by biotinylated probe aFGF10 – biochemical, small-molecule microarray, fluorescence 635/667, stem cell growth factor project, primary screen (AID 1071); details: higher = more signal;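 further: score merges 667 nm spot intensity and signal to noise from triplicate slides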
[5] = biological target: Neurogenic locus notch homolog protein 2 (Homo sapiens) (UniProt Q04721); assay: small molecules binding Notch2 protein – biochemical, small-molecule microarray, 635 nm fluorescence, stem cell growth factors, primary screen (AID 1073); details: higher = more signal
[6] = biological target: Pro-neuregulin-1, membrane-bound isoform (Homo sapiens) (UniProt Q02297); assay: small molecules binding neuregulin-1 protein – biochemical, small-molecule microarray, fluorescence 635/667, psychiatric disease protein project, primary screen (AID 1075); details: NRG1 binding, 635 nm fluorescence, higher = more signal;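 further: score combines 667 nm spot fluorescence with signal to noise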
Chain of Pro-neuregulin-1, membrane-bound isoform (Homo sapiens) (Q02297 whole entry, looked up, the tested form may be a part, canonical isoform): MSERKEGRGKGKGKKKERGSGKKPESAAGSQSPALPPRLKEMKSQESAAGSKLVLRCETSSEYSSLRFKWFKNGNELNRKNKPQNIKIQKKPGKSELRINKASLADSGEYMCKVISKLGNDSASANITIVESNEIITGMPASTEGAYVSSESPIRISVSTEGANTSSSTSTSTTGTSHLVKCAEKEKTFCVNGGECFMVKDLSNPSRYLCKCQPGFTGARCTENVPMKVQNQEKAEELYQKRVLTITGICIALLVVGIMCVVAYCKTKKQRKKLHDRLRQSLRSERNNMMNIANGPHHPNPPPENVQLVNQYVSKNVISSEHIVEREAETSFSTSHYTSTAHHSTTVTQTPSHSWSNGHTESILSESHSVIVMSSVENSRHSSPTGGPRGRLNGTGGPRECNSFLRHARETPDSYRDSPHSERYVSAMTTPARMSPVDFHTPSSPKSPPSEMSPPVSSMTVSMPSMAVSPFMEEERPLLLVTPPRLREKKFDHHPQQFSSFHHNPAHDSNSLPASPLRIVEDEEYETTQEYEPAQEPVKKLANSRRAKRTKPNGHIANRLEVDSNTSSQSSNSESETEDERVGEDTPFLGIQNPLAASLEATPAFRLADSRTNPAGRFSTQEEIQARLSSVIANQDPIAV

[7] = system: Neuregulin-1 EGF-like domain; assay: small molecules binding NRG1 EGF domain – biochemical, small-molecule microarray, 635 nm fluorescence, primary screen (AID 1081); details: higher = more signal;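 further: binding of the protein to compounds printed on small-molecule microarray slides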
[8] = FRG1 expression reporter modulators in myotubes – cell-based, C2C12 myotubes, firefly/Renilla luciferase, luminescence, FRG1 inhibition for FSHD, primary screen (AID 1084); details: FRG1 promoter luciferase, higher = more signal, called active from +8 up or from −8 down
[9] = small molecules captured by biotinylated probe aFST – biochemical, small-molecule microarray, fluorescence 635/667, stem cell growth factor project, primary screen (AID 1086); details: higher = more signal;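 further: score merges 667 nm fluorescence with signal-to-noise of each printed compound spot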
[10] = binders of probe aHhip on microarray, primary screen, stem cell growth factor project, biochemical, small-molecule microarray, fluorescence 635/667 (AID 1087); details: higher = more signal;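 further: score merges spot fluorescence at 667nm with spot signal to noise ratio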
[11] = system: PRMT1 (protein arginine N-methyltransferase 1); assay: small molecules binding arginine methyltransferase PRMT1 – biochemical, small-molecule microarray, 635 nm fluorescence, primary screen (AID 1088); details: higher = more signal;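 further: binding of Prmt1 protein to compounds spotted on small-molecule microarray slides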
[12] = growth effects on S. cerevisiae YJM789 – YJM789 clinical isolate, OD600, 24 h, basal, primary screen (AID 1089); details: higher = more signal, called active from +8 up or from −8 down;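 further: growth of clinical yeast isolate S. cerevisiae YJM 789 seeded 1000 cells per well; test concentration not given here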
[13] = S. pombe growth modifiers, basal conditions – strain 972, OD600, 24 h, no modulator, primary screen (AID 1090);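 further: basal condition with compound alone and no growth modifier present; test concentration not given here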; details: S. pombe 972 growth, higher = more signal, called active from +8 up or from −8 down
[14] = budding yeast growth modifiers under rapamycin – strain BY4716, OD600, 96 h, primary screen (AID 1091); further: test concentration not given here; details: S. cerevisiae BY4716 + rapamycin, higher = more signal, called active from +8 up or from −8 down
[15] = biological target: Torsin-1A-interacting protein 2 (Homo sapiens) (UniProt Q8NFQ8); assay: small molecules binding lysate-expressed LULL1 – cell lysate, human LULL1 lysate, 635/667 nm fluorescence, primary screen (AID 1092); details: small-molecule microarray, hLULL1 lysate binding, 635 nm fluorescence; higher = more signal;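 further: probe is lysate of COS7 cells overexpressing human LULL1; score merges per-feature 667 nm fluorescence with signal-to-noise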
Chain of Torsin-1A-interacting protein 2 (Homo sapiens) (Q8NFQ8 whole entry, looked up): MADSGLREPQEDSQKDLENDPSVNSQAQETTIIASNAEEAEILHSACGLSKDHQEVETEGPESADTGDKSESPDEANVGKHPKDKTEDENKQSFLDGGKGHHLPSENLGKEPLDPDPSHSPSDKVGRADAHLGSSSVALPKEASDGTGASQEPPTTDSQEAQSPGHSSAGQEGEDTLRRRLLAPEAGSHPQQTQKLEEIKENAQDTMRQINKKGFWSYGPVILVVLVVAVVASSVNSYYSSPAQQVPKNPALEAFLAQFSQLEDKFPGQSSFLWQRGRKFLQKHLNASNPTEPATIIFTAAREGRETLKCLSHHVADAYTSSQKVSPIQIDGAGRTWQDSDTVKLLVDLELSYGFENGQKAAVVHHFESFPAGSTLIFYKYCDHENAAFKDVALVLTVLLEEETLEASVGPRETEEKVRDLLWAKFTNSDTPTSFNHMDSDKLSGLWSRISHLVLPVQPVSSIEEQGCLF

[16] = optical density change of DRC41 E. coli – strain DRC41, OD650, 24 h, E. coli filamentation project, primary screen (AID 1093);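 further: MC1000 strain lacking acrAB efflux and sulA so SOS filamentation is blocked; test concentration not given here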; details: E. coli DRC41 growth, higher = more signal, called active from +8 up or from −8 down
[17] = probe aLefty2 binding to arrayed compounds – biochemical, biotinylated probe, 635/667 nm fluorescence, primary screen (AID 1094); details: small-molecule microarray, higher = more signal;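 further: score merges spot fluorescence near 667 nm with spot signal-to-noise ratio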
[18] = system: Noggin (protein binding on small-molecule microarray); assay: small molecules binding Noggin protein – biochemical, 635/667 nm fluorescence, primary screen (AID 1095); details: 635 nm fluorescence, higher = more signal;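 further: score merges 667 nm feature fluorescence with signal to noise over triplicate slides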
[19] = biological target: Neurogenic locus notch homolog protein 3 (Homo sapiens) (UniProt Q9UM47); assay: small molecules binding NOTCH3 protein – biochemical, 635/667 nm fluorescence, primary screen (AID 1096); details: small-molecule microarray, 635 nm fluorescence, higher = more signal
Chain of Neurogenic locus notch homolog protein 3 (Homo sapiens) (Q9UM47 whole entry, looked up): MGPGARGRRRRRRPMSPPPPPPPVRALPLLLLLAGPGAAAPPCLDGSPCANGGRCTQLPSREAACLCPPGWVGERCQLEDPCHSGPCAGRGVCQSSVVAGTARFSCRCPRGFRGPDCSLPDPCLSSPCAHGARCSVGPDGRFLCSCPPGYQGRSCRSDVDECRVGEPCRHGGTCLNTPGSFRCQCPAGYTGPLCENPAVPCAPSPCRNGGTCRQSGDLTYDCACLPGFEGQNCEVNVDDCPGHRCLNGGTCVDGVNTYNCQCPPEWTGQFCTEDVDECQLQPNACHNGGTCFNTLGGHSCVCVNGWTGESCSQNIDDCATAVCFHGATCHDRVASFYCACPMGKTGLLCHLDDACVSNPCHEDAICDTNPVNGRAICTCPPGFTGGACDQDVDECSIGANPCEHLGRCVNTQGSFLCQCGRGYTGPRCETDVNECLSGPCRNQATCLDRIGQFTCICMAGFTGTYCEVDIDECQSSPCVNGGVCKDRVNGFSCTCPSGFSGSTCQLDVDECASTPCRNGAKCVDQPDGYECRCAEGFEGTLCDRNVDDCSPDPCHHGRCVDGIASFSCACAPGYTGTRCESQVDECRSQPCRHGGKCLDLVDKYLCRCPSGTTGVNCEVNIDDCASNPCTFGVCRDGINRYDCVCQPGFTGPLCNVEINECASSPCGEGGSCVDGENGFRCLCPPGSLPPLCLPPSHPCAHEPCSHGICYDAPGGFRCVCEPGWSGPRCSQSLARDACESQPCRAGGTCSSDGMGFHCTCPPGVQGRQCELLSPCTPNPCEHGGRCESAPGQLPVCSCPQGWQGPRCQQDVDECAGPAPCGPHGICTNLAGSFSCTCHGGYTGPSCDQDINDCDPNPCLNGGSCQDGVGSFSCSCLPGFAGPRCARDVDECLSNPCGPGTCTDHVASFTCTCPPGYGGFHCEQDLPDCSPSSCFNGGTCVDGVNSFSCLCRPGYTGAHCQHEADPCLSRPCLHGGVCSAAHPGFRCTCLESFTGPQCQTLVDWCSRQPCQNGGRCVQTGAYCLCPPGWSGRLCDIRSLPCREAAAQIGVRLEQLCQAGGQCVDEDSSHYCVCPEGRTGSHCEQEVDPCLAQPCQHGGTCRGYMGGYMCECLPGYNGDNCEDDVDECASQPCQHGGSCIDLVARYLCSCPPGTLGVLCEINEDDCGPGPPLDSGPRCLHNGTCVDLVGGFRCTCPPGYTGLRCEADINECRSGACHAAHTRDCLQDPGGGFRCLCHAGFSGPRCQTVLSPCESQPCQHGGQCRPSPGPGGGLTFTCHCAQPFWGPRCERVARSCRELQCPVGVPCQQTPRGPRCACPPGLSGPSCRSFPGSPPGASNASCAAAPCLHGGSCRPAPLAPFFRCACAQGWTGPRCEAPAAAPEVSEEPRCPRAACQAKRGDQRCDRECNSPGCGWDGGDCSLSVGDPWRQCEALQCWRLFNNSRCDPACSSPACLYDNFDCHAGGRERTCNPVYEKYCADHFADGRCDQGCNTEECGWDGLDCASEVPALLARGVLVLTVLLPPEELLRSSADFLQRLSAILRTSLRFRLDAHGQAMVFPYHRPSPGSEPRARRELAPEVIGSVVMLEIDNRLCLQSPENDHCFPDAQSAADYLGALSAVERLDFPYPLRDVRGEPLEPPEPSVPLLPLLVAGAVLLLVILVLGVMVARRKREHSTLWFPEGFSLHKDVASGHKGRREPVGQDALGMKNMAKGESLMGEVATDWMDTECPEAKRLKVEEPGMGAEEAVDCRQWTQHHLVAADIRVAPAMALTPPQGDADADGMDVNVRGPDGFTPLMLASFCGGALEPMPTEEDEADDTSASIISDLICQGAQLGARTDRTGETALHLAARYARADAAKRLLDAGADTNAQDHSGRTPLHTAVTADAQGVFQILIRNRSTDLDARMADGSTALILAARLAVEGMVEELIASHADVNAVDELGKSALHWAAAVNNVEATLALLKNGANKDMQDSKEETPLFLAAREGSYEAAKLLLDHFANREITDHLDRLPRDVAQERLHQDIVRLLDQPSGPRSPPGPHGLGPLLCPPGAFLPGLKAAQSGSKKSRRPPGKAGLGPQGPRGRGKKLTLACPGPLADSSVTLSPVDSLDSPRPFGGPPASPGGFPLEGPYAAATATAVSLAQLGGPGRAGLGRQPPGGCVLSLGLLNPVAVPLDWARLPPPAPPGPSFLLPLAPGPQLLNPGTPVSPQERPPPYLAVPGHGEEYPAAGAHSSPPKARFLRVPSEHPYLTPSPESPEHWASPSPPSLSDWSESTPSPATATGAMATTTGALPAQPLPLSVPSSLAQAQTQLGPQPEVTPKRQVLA

[20] = probe aEGFR binding to arrayed compounds – biochemical, biotinylated probe, 635/667 nm fluorescence, primary screen (AID 1097); details: small-molecule microarray, higher = more signal;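 further: probe is a biotinylated anti-EGFR antibody binding compounds printed on slides; score combines fluorescence near 667 nm and signal to noise of each spot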

SMILES	composite z-score [1]	composite z-score [2]	composite z-score [3]	composite z-score [4]	composite z-score [5]	composite z-score [6]	composite z-score [7]	z-score [8]	composite z-score [9]	composite z-score [10]	composite z-score [11]	z-score [12]	z-score [13]	z-score [14]	composite z-score [15]	z-score [16]	composite z-score [17]	composite z-score [18]	composite z-score [19]	composite z-score [20]
C=CCN1C(=O)[C@@]2(O[C@@H](CCn3cc(CCO)nn3)[C@H]([Si](C)(C)c3ccc(OC)cc3)[C@H]2C)c2cc(NC(=O)c3ccc(OC)cc3)ccc21	-0.0186	0.463	-0.0493	0.051	0.0039	0.457	0.672	-2.22 (inactive)	0.309	-0.0994	1.49	-0.0986 (inactive)	-1.27 (inactive)	-0.738 (inactive)	0.674	1.31 (inactive)	-0.0985	1.04	0.742	-0.0895
COCCOC(=O)N1C(=O)[C@@]2(c3cc(C#CCNC(N)=O)ccc31)[C@H](c1ccccc1OCCO)N1[C@H](c3ccccc3)[C@H](c3ccccc3)OC(=O)[C@H]1[C@@H]2C(=O)Nc1nc2ccccc2s1	0.171	1.05	-0.0893	0.158	0.931	0.582	0.627	1.18 (inactive)	0.986	0.0623	1.28	0.314 (inactive)	-0.364 (inactive)	1.99 (inactive)	1.58	2.67 (inactive)	0.136	0.345	0.799	-0.0732
C=CCNC(=O)[C@H]1[C@@H]2C(=O)O[C@@H](c3ccccc3)[C@@H](c3ccccc3)N2[C@@H](c2ccccc2OCCO)[C@]12C(=O)N(C(=O)OCCOC)c1ccc(C#CCCO)cc12	1.61	1.31	0.0603	0.853	0.83	0.79	1.11	-4.05 (inactive)	1.24	0.511	1.43	0.827 (inactive)	-3.06 (inactive)	3.43 (inactive)	1.36	1.68 (inactive)	0.994	1.59	1.12	0.596
Cc1ccc(N2C(=O)c3ccccc3[C@](C)(C(=O)NCC(F)(F)F)[C@@H]2c2ccc(CO)cc2)nc1	1.36	-0.769	-0.128	-1.14	-1.22	1.64	0.0042	0.0677 (inactive)	-0.413	-0.0423	-0.973	-0.625 (inactive)	-0.972 (inactive)	-0.286 (inactive)	-0.916	1.1 (inactive)	-0.0741	-1.81	-2.16	-0.352
COC(=O)C(CC#Cc1ccc2c(c1)[C@]1(C(=O)N2)[C@H](C(N)=O)[C@H]2C(=O)O[C@H](c3ccccc3)[C@H](c3ccccc3)N2[C@@H]1c1ccc(O)cc1)C(=O)OC	-0.343	-0.067	-0.245	-1.28	-0.618	0.205	0.699	-0.117 (inactive)	-0.882	0.384	-0.95	0.337 (inactive)	-1.04 (inactive)	0.484 (inactive)	0.0509	1.61 (inactive)	-0.117	-1.1	-1.23	-0.442
NCCCCCNC(=O)[C@H]1C[C@H]2C(=O)NCC(=O)N2[C@H]1c1ccc(O)cc1	-0.136	2.22	-0.113	0.847	0.775	1.3	1.22	1.51 (inactive)	0.106	0.154	1.55	0.535 (inactive)	-1.08 (inactive)	1.11 (inactive)	2.16	1.1 (inactive)	-0.0424	1.86	0.906	0.186
COC(=O)C(CC#Cc1ccc2c(c1)[C@]1(C(=O)N2)[C@H](C(=O)O)[C@H]2C(=O)O[C@H](c3ccccc3)[C@H](c3ccccc3)N2[C@@H]1c1ccc(OCCO)cc1)C(=O)OC	-0.0148	1.74	-0.0144	0.767	1.17	2.11	1.31	-1.19 (inactive)	0.6	-0.0994	1.55	0.299 (inactive)	-1.91 (inactive)	-1.38 (inactive)	3.03	3.49 (inactive)	-0.0816	0.245	0.983	-0.0728
COC(=O)[C@@]1(CCC(=O)OC(C)(C)C)COC(c2ccc(OCCCO)cc2)=N1	1.47	-1.53	-0.212	-1.92	-1.89	-0.312	0.256	-0.44 (inactive)	-0.311	-0.405	-0.964	-1.42 (inactive)	-0.502 (inactive)	-0.752 (inactive)	-0.771	0.989 (inactive)	0.0399	-1.99	-1.84	-0.36
CC(C)N1C(=O)c2ccccc2[C@@H](C(=O)NCc2ccccc2)[C@@H]1c1ccc(CO)cc1	-0.0604	0.317	-0.0806	-0.723	-0.423	0.844	1.15	-0.331 (inactive)	-0.0768	-0.141	-0.238	0.582 (inactive)	-0.579 (inactive)	1.31 (inactive)	0.979	0.846 (inactive)	-0.109	-0.608	-0.904	-0.273
C=CCC(OC(C)=O)[C@@H]1[C@@H](N(Cc2ccc(-c3ccccc3)cc2)C(=O)c2ccc(-c3ccccc3)cc2)c2cc(OCCCO)ccc2N1C(=O)c1ccc(-c2ccccc2)cc1 (stereo not given in full)	0.54	0.054	0.032	-0.0598	-0.0106	-0.333	-0.864	-0.0089 (inactive)	0.214	-0.146	-0.655	-0.611 (inactive)	-0.811 (inactive)	0.131 (inactive)	0.399	1.99 (inactive)	0.0525	-0.846	-0.83	-0.0981
